Rows were chosen to be rich in hits. Some 7.5% of all compounds tested hit in one or more screens of this group.
Vaccinia mCherry = vaccinia inhibition (mCherry reporter); hit rate 0.63% among 310,000; AID 720579; Vaccinia virus mCherry reporter infection, fluorescence; Potency, µM (titrated, usually from 36.5 µM), for inactives: at the top dose activity change, negative = inhibition, actives largely listed as inhibitors; calls by dose curve; tested in A549 cells; further: potency means the concentration at half of the fitted maximal effect; nearly all actives have a fitted effect of over 35% in size
HCMV antiviral = blocks human cytomegalovirus replication. HFF cells, HCMV-luciferase reporter, 72 h; stronger effect = lower value. activity change, negative = inhibition, % at 57.5 µM. hit rate 4.5% among 410,000; in the data active means activity change below about -60%; inconclusive means no clear call, values can overlap the other calls; inactive means above about -39%
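Compounds were evaluated in HFFs infected with an HCMV luciferase reporter virus (MOI 1 PFU/cell). Luciferase in lysates collected 72 h post infection served as the replication measure.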
FMDV inh = foot and mouth disease virus antiviral activity; Potency, µM (titrated, usually from 57.9 µM), inactives show top-dose activity change, negative = inhibition, most hits filed as inhibitors; hit rate 1.2% among 410,000; FMDV antiviral cell-based qHTS; calls by dose curve; tested in HEK293T cells; further: read-out not given here; potency means the concentration at half of the fitted maximal effect; nearly all actives have a fitted effect of over 45% in size
HCV inh = blocks hepatitis C virus; Huh7.5.1 HCVcc-Cre infection, luciferase reporter, 44 h; Potency, µM (series often up to 41.8 µM), for inactives: at the top dose activity change, negative = inhibition, actives largely listed as inhibitors; hit rate 3.4% among 340,000; AID 651820; further: potency means the concentration at half of the fitted maximal effect
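After 44 h co-culture of compound, cells and HCVcc-Cre (~0.5 moi), substrate is added for 15 min at room temperature and luciferase measured over 15 sec. Cells were seeded at 1,000/well and pre-cultured 4 h.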
Vaccinia Venus = vaccinia inhibition (Venus reporter); hit rate 0.46% among 330,000; Potency, µM (top dose mostly 36.5 µM), for the others: at the top dose activity change, negative = inhibition, usual class: inhibitors; Vaccinia virus Venus reporter expression, fluorescence; AID 720580; calls by dose curve; tested in A549 cells; further: potency means the concentration at half of the fitted maximal effect; nearly all actives have a fitted effect of over 30% in size
Giardia FBPA inh-1 = inhibitors of Giardia lamblia fructose-1,6-bisphosphate aldolase; A8B2U2; hit rate 0.71% among 290,000; AID 2451; purified Giardia FBPA; Potency, µM (doses to about 59.6 µM), inactives show top-dose activity, negative = inhibition, hits mostly inhibitors; further: potency means the concentration at half of the fitted maximal effect; nearly all actives have a fitted effect of over 55% in size
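40 nM FBPA preincubated 10 min at RT with compound (up to 57.5 uM final), then substrate plus GAPDH/TPI/NAD/arsenate coupling and diaphorase/resazurin added. Fluorescence read after 20 min at RT, 525/598 nm.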
Giardia growth = inhibitors of Giardia lamblia growth | shares compounds with Giardia FBPA inh-1 | Giardia lamblia trophozoite growth inhibition | Potency, µM (titrated, usually from 57.5 µM), without a hit: top-dose activity change, negative = inhibition, most hits filed as inhibitors | hit rate 5% among 1,500 | AID 2785;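 further: potency means the concentration at half of the fitted maximal effect; trophozoites exposed to compound for 48 h at 37 °C; nearly all actives have a fitted effect of over 70% in size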
Mammalian tox = toxic to mammalian cells in Giardia aldolase counter-screen | shares compounds with Giardia FBPA inh-1 | mammalian cell viability counter-screen, qHTS | Potency, µM (series often up to 57.5 µM), without a hit: top-dose viability change, negative = toxicity, actives largely listed as inhibitors | hit rate 4% among 1,500 | AID 2786;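 further: Chinese hamster ovary cells used as mammalian cytotoxicity surrogate; viability measured as cellular ATP by luminescence; potency means the concentration at half of the fitted maximal effect; compound exposure lasted 48 h before reading; nearly all actives have a fitted effect of over 60% in size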
Giardia FBPA inh-2 = confirmation of Giardia fructose-bisphosphate aldolase inhibitors | shares compounds with Giardia FBPA inh-1 | purified Giardia aldolase enzyme activity, qHTS | hit rate 5% among 1,500 | Potency, µM (doses to about 57.5 µM), inactives show top-dose activity change, negative = inhibition, usual class: inhibitors; further: potency means the concentration at half of the fitted maximal effect; nearly all actives have a fitted effect of over 45% in size
Rabbit aldolase = selectivity test for Giardia aldolase inhibitors: rabbit aldolase; shares compounds with Giardia FBPA inh-1; Rabbit muscle FBPA enzyme inhibition, selectivity counter-screen; Potency, µM (top dose mostly 57.5 µM), for the others: top-dose activity, negative = inhibition, most hits filed as inhibitors; hit rate 4% among 1,500; further: potency means the concentration at half of the fitted maximal effect; nearly all actives have a fitted effect of over 60% in size
Target sequence (P00883 whole entry, looked up): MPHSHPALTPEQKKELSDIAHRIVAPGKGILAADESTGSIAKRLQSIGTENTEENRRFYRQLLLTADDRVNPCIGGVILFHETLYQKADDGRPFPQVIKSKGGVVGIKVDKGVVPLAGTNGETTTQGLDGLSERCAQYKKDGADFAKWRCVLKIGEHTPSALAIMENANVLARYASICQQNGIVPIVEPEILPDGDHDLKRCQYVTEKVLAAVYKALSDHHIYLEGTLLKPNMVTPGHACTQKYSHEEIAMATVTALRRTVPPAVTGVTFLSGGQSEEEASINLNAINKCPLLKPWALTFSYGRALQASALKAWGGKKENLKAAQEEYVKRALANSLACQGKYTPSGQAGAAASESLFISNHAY
GAPDH counter = GAPDH inhibition flagged for Giardia aldolase hits. GAPDH coupling enzyme counterscreen, biochemical, qHTS. Potency, µM (highest dose often 57.5 µM), for the others: top-dose activity change, negative = inhibition, actives largely listed as inhibitors. hit rate 6% among 1,500. shares compounds with Giardia FBPA inh-1; further: potency means the concentration at half of the fitted maximal effect; nearly all actives have a fitted effect of over 55% in size
* = called active by the depositor; i = inactive; u = inconclusive; x = not tested or not shown; [ ] = remark or other dose. Unless noted, the call rests on the fitted dose curve; in most records, active means well fitted curve in the direction sought with a large enough effect; inconclusive means small, poorly fitted or top-dose-only effect, or another doubt; inactive means no such curve, though single readings can be large; an effect the other way counts as inactive or inconclusive. On the % scale 0 is the no-effect control and ±100 the full control effect.

SMILES	Vaccinia mCherry	HCMV antiviral	FMDV inh	HCV inh	Vaccinia Venus	Giardia FBPA inh-1	Giardia growth	Mammalian tox	Giardia FBPA inh-2	Rabbit aldolase	GAPDH counter
O=C(COc1ccc(-c2nnco2)cc1)Nc1cc([N+](=O)[O-])ccc1F	i	-26	-3%	-9%	-5%	x	x	x	x	x	x
CN(C)S(=O)(=O)c1cccc(NC(=S)N/N=C/c2cccc(O)c2)c1	x	-15	u	7%	x	-9%	x	x	x	x	x
CN(CC(=O)Nc1ccccc1Br)Cc1nc2ccccc2c(=O)[nH]1	x	10	-18%	-3%	-26%	20µM*	-2%[10.4 µM]	-16%	0%	-7%	u
CN1C(=O)N(C)c2ccc(C=O)c3cccc1c23	i	-21	-9%	-11%	5%	-25%	x	x	x	x	x
NC(=S)N/N=C1\c2ccccc2-c2c(C(=O)O)cccc21	x	0	7%	4%	x	4µM*	4%[10.4 µM]	2%	6%	3%	11%
COc1ccc(C(c2nnnn2-c2ccc3c(c2)OCCO3)N2CCC(n3c(=O)[nH]c4ccccc43)CC2)cc1 (centres undefined)	-25%	u	-9%	x	u	x	x	x	x	x	x
CN(C)CCCN(C(=O)c1ccc(S(=O)(=O)N2CCCCCC2)cc1)c1nc2c(F)cccc2s1	x	-7	-22%	-3%	x	x	x	x	x	x	x
CCNc1ncc2nc(C)c(=O)n(CCC#N)c2n1	x	x	-18%	x	x	1%	x	x	x	x	x
O=C1CS/C(=N/N=C\c2ccn[nH]2)N1	-12%	-8	-1%	-2%	-8%	18µM*	u	-1%	3%	6%	12%
OC(c1ccccc1)(c1ccccc1)C1CN2CCC1CC2 (centres undefined)	i	-15	-14%	u	-13%	-2%	x	x	x	x	x
O=C(Nc1ccncc1)c1cc(C2CCCCN2C(=O)CCCc2ccccc2)on1 (centres undefined)	1%	u	u	x	-9%	x	x	x	x	x	x
COc1ccccc1NC(=S)N(Cc1ccco1)Cc1cc2cccc(C)c2[nH]c1=O	-22%	-21	-3%	u	-18%	3%	x	x	x	x	x
O=C(CN1CCN(Cc2ccc(F)cc2)CC1)Nc1nc2ccccc2s1	x	16	u	u	x	14µM*	-29%	1%	10%	1%	14%
COC(=O)[C@@H](N)CS	-15%	-9	-16%	-2%	-15%	16µM*	3%[10.4 µM]	1%	4%	11%	13%
Cc1c(N2C(=O)/C(=C3\C(=O)N(CC(=O)O)c4ccccc43)SC2=S)c(=O)n(-c2ccccc2)n1C	x	45	25µM*	15%	x	10µM*	29%	21%	u	-19%	u
Cc1nnc(NC(=O)CN2CCN(Cc3ccccc3)CC2)s1	x	15	0%	5%	x	6.3µM*	14%[10.4 µM]	6%	3%	14%	0%
COc1ccc(-c2cc(-c3ccco3)[nH]c(=O)c2C#N)cc1	x	-19	-11%	15%	x	20µM*	-29%	-7%	-12%	-1%	-1%
O=C(Nc1sc2c(c1C(=O)NCC1CCCO1)CCC2)c1cc(=O)c2cc(Cl)ccc2o1 (centres undefined)	11%	-10	4%	x	-4%	x	x	x	x	x	x
CCOc1ccc(-c2nnc(-c3cccs3)o2)cc1	x	48	-51%	u	x	1%	x	x	x	x	x
